According to PubChem BioAssay (EPA / NIEHS):
Records with an inconclusive call do not appear. The source made the active and inactive calls. Rule for the calls: active = hit-call score of the fitted dose curve at least 0.9, where 1 is the maximum; inconclusive = response in the unintended direction; inactive = score below 0.9.

Experiment: ATG_M_32_TRANS: Attagene TRANS-FACTORIAL HepG2 Assay for M32 Transcription Factor (Internal Marker) (AID 2282984)
Conditions: HepG2 Attagene TRANS M32 internal marker reporter
Method: ATG_TRANS is a cell-based, multiplexed-readout assay that uses HepG2, a human liver cell line, with measurements taken at 24 hours after chemical dosing in a 24-well plate.ATG_M_32_TRANS is one of 30 assay component(s) measured or calculated from the ATG_TRANS assay. It is designed to make measurements of mRNA induction, a form of inducible reporter, as detected with fluorescence intensity signals by Reverse transcription polymerase chain reaction (RT-PCR) and Capillary electrophoresis technology.Data from the assay component ATG_M_32_TRANS was analyzed into 1 assay endpoint. This assay endpoint, ATG_M_32_TRANS, was analyzed in the positive analysis fitting direction relative to DMSO as the negative control and baseline of activity. Using a type of inducible reporter, measures of mRNA for gain-of-signal activity can be used to understand the background control at the transcription factor-level as they relate to the gene . Furthermore, this assay endpoint can be referred to as a secondary readout, because this assay has produced multiple assay endpoints where this one serves a background control function. To generalize the intended target to other relatable targets, this assay endpoint is annotated to the background measurement intended target family, where the subfamily is internal marker.
Human liver HepG2 cells are transiently transfected with multiple reporter transcription units (MRTUs) in 6-well plates using FuGene 6 reagent (Roche; 3 ml FuGene/1 mg DNA). The MRTU constructs are regulated by a cis-regulating element (promoter). […] A major difference between the CIS and TRANS system is that in CIS activities of endogenous TFs are measured, whereas the TRANS assay evaluates changes in activities of exogenous, chimeric NR-Gal4 proteins. […] At the end of 24 hour incubation, total RNA was isolated using TriZol reagent (Invitrogen). The isolated RNA is then reverse-transcribed using oligo(dT) primer and Mo-MLV reverse transcriptase (Invitrogen) with DNAse I (Ambion) treatment for 30 min. The one-tenth of the produced cDNA was amplified by PCR using Taq DNA polymerase (Invitrogen) and two reporter sequence-specific primers. The PCR products were fluorescently labeled by primer extension with 6-arboxyfluorescein (6-FAM) 5'-labeled reporter sequence-specific primer (2 min at 95 C, 20 s at 68 C and 10 min at 72 C) and these products were digested with 5U of HpaI (New England Biolabs) for 2h at 37 C. The fragments were purified using Qiaquick PCR columns (Qiagen), analyzed on an ABI 3130xL genetic analyzer (Applied Biosystems) with peak positions identified by using a set of X-rhodamine (ROX)-labeled MapMarker1000 molecular weight standards (BioVentures). The raw capillary electrophoresis data was processed using Attagraph software (Attagene).

outcome, inactive:
Cc1ccc2c(c1)C(=O)c1ccccc1C2=O, O=C(Oc1ccccc1)c1ccc2ccccc2c1O, COCCCOCCCOC, CC1=Nc2ccc3ccccc3c2C1(C)C, CCCCCCC1(C)CCC(=O)O1 (stereo not given), O=C1CCCC(=O)O1, OC1OCCOC1O (stereo not given), COC(F)(F)C(F)(C(F)(F)F)C(F)(F)F, O=[N+]([O-])C1(Br)COCOC1, CCN(CC#N)c1cccc(C)c1, O=Nc1ccc(O)cc1, Nc1ccc2cc3ccccc3cc2c1, CCCCC/C=C\C/C=C\CCCCCCCC(=O)OC, CC(C)(C)c1ccc(N)cc1, CC1(C)O[C@@H]2C[C@H]3[C@@H]4C[C@H](F)C5=CC(=O)C=C[C@]5(C)[C@@]4(F)[C@@H](O)C[C@]3(C)[C@]2(C(=O)CO)O1, O=C(c1ccccc1)C1CCC1, Cc1cc(=O)n(-c2ccccc2)n1C, CN(C)c1ccc(N=Nc2ccccc2C(=O)O)cc1, O=C(Cl)c1cc(C(=O)Cl)cc(C(=O)Cl)c1, O=C1CCC(=O)N1Cl, Cc1c(C)c([N+](=O)[O-])c(C(C)(C)C)c([N+](=O)[O-])c1C, CO[Si](CCC1CCC2OC2C1)(OC)OC (stereo not given), C=CC(=O)OCCC(=O)O, Cc1cc(C)c(C(=O)O)c(C)c1, CCc1c(C(=O)O)c(=O)cnn1-c1ccc(Cl)cc1, CC1=CC[C@H](C(C)C)C=C1, C1CN(SSN2CCOCC2)CCO1, CCCc1ccc(OC)cc1, CC(=O)CC(N)=O, OC1CCCC1, O=C(O)CCCC[C@@H]1SC[C@@H]2NC(=O)N[C@@H]21, CCCCCCCCCCC=CC#N, C=CCOc1c(Br)cc(Br)cc1Br, Cc1cc(C)c(C)cc1C, CCCCCCCCc1ccc(Nc2ccc(CCCCCCCC)cc2)cc1, CCCCC(CC)COC(=O)c1ccccc1O (stereo not given), COC(=O)c1sccc1S(N)(=O)=O, Cc1cnc(NC(=O)C2=C(O)c3ccccc3S(=O)(=O)N2C)s1, O=C1C=CC(=O)O1, NC(=O)C1CO1 (stereo not given)
